Bioassay records from PubChem BioAssay.
MITF inh = human MITF inhibition, primary screen; O75030; AlphaScreen MITF homodimerization, bead proximity signal; inhibition, % at 2.6 µM; actives 0.91% (n = 650,000); AID 1259374; in the data active = inhibition above about 50%;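 also: 0% = vehicle wells with protein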
FBW7 activator = activators of human E3 ligase FBW7 | normalized activity (activation), % at 26.1 µM | AlphaScreen FBW7–phospho-cyclin E peptide binding, activator screen | actives 0.13% (n = 650,000); in the data active = normalized activity above about 1.9%;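 also: purified mutant Fbw7 with reduced substrate affinity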
GPR151 activ = human GPR151 activation | actives 1% (n = 650,000) | PathHunter beta-arrestin GPR151 cells, luminescence | Q8TDV0 | activation, % at 11.2 µM; in the data active = activation above about 4.9%;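 also: 0% = median of compound wells and 100% = cells with positive control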
Target sequence (Q8TDV0 whole entry, looked up): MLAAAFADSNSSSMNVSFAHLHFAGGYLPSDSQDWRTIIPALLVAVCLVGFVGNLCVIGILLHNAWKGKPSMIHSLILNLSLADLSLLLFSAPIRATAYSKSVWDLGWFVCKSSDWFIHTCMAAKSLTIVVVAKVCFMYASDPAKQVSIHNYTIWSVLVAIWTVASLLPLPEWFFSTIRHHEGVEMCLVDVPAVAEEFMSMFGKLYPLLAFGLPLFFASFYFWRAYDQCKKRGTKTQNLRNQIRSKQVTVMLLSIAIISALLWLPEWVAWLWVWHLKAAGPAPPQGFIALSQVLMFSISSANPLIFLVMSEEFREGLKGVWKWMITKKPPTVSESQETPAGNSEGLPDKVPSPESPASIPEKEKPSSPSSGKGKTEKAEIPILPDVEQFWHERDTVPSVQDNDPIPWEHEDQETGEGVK
TEAD-YAP block = TEAD-YAP interaction inhibition; HEK-TIYL cells, TEAD-Gal4/YAP UAS-luciferase luminescence; inhibition, % at 9.12 µM; actives 1.4% (n = 640,000); in the data active = inhibition above about 32%;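 also: 0% = median of test compound wells and 100% = reference inhibitor wells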
MITF inh conf = human MITF inhibition, confirmation; shares compounds with MITF inh; AlphaScreen MITF homodimerization, biotin/His-MITF beads; inhibition, % at 2.6 µM; actives 16% (n = 4,700); AID 1259372;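 active = inhibition above a cutoff derived from the DMSO control wells, cut at about 28% in these data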;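 also: 0% = MITF dimer wells with DMSO only; inhibitors lower the bead chemiluminescence by keeping MITF from dimerizing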
AS interf DR = AlphaScreen optical interference, dose response counter-screen; shares compounds with MITF inh; AlphaScreen optical interference counterscreen, cell-free; IC50, µM; actives 6% (n = 480); AID 1259373; call rule not given here
AlphaScreen intf2 = AlphaScreen optical interference, counter-screen | shares compounds with MITF inh | LysRS AlphaScreen counterscreen, signal interference, triplicate | inhibition, % at 2.6 µM | actives 7.6% (n = 4,700) | AID 1259376;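 active = inhibition above a cutoff derived from the DMSO control wells, cut at about 30% in these data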
* = called active by the depositor; nt = no result shown. An excerpt weighted towards active compounds, which were near 3.5% of everything screened.

SMILES	MITF inh	FBW7 activator	GPR151 activ	TEAD-YAP block	MITF inh conf	AlphaScreen intf2	others
CCCCCCN(CCCCCC)CC(=O)Nc1c(C)c(CC)nc2ccccc12	68.9*	0.3	1.2	8.9	7.4	5.7
CCOC(=O)c1sc(N2C(=O)C(=O)/C(=C(/O)c3ccc(C)cc3)C2c2ccc(C)cc2)nc1C (stereo not drawn)	-29.7	0.1	-0.1	6.6	nt	nt
Cc1cncc2c(S(=O)(=O)N3CC[C@@H](NC(=O)C(O)c4ccc(F)cc4F)C3)cccc12 (stereo partly drawn)	59.2*	0.2	-0.1	-6.7	58.2*	11.9	AS interf DR=>6.48
CCOC(=O)CCCC/C(=N\O)c1[nH]c(=O)[nH]c1C	98.7*	-1.0	-0.3	-6.9	97.1*	64.9*
CN(C)C(=O)CSc1nnc(-c2ccco2)n1CC1CCCO1 (stereo not drawn)	0.4	-0.1	2.9	6.8	nt	nt
c1cncc(Nc2nc3ncnc(Nc4ccc(N5CCOCC5)cc4)c3[nH]2)c1	3.1	-0.2	-2.0	25.3	nt	nt
Cc1cc(C)c(C2C(C#N)=C(N)Oc3n[nH]c(C)c32)cc1CSc1ccc(Br)cc1 (stereo not drawn)	99.2*	-0.6	1.2	-10.3	-9.1	-9.0
CCC(C)c1ccccc1NC(=O)CCNC(C)=O (stereo not drawn)	-6.2	-0.1	-0.4	6.3	nt	nt
CCCCCCCCCCCCCCCC(=O)OC[C@H](O)[C@H]1OC(=O)C(=O)C1O (stereo partly drawn)	80.8*	0.1	-1.7	23.7	41.6*	-12.5	AS interf DR=>6.48
Cc1cc(C)nc(NS(=O)(=O)c2ccc(NC(=O)COc3cccc(C)c3C)cc2)n1	2.7	0.1	-0.1	-5.6	nt	nt
CC(CCc1ccccc1)N1CCN(S(=O)(=O)c2ccccc2)CC1 (stereo not drawn)	23.9	-0.2	-0.3	-1.3	nt	nt
O=C(c1cc(F)cc(F)c1)N1CC[C@@H](c2ccccc2)[C@H](O)C1	53.2*	0.0	-0.6	-3.2	-2.5	6.9
CC(C)c1ccc(OCC(=O)NCCS(=O)(=O)N2CCc3ccccc32)cc1	80.5*	-0.1	0.8	3.2	-7.2	-2.3
COc1ccc(C(=O)OCc2nnc(-c3ccccc3)o2)cc1OC	-15.9	0.2	-0.9	-3.9	nt	nt
S=c1[nH]c2ccccc2c2c1CCCC2	-12.1	0.1	0.1	0.5	nt	nt
Cc1cccc(OCC(=O)NCCc2ccc(N3CCCC3)cc2)c1	52.9*	-0.6	0.4	1.9	-1.6	-0.6
COc1cccc(CNC(=O)CNC(=S)N(CCCN2CCOCC2)Cc2cccs2)c1	4.8	0.0	1.1	-1.0	nt	nt
Cc1ccccc1C1(CC(=O)N2CCC(C)CC2)CC(=O)N(Cc2ccccc2)C1=O (stereo not drawn)	3.0	0.3	-0.2	-55.8	nt	nt
CCOc1ccccc1C1C(C#N)=C(SCC(=O)Nc2ccc(Br)cc2)NC(=O)C1C(=O)OC (stereo not drawn)	54.4*	0.0	0.0	10.3	-8.1	-7.5
O=C(Nc1ccc(Cl)cc1)c1cnc2ccccn12	17.3	0.0	-1.0	-22.7	nt	nt
O=C(NCC1CCCO1)C(=O)Nc1nccs1 (stereo not drawn)	98.8*	0.0	1.9	-5.6	-4.4	-1.3
CCN1CCN(CCOCCOc2cccc(Oc3ccccc3)c2)CC1	78.9*	-0.3	0.2	-0.7	6.0	13.0
COc1cc(CN2CCN(Cc3ccccc3C)CC2)cc(OC)c1OC	64.2*	-0.1	2.6	-7.1	-6.7	0.3
COc1cc(/C=N/NC(=O)CN2CC(c3ccccc3)CC2=O)cc2sc(=O)oc12 (stereo not drawn)	0.1	-0.5	0.5	4.9	nt	nt
CCC1C(=O)NCCN1C(=O)c1ccc(Br)o1 (stereo not drawn)	-8.1	-0.1	0.2	-1.1	nt	nt
SMILES	MITF inh	FBW7 activator	GPR151 activ	TEAD-YAP block	MITF inh conf	AlphaScreen intf2	others
c1ccc(CN2CCN(C3CCCCC3)CC2)nc1	59.9*	0.7	-2.3	5.0	12.1	9.9
O=[N+]([O-])c1cc(CN2CCc3ccccc3C2)c(O)c2ncccc12	20.7	-0.6	0.3	8.7	nt	nt
COc1cccc(CNCC(=O)Nc2ccc(N3CCCCCC3)cc2)c1	53.3*	-0.3	-0.9	2.2	10.4	24.0
COc1cc(CN2CCN(Cc3c[nH]c4ccccc34)CC2)cc(OC)c1OC	55.7*	0.2	0.5	7.6	17.3	16.7
CCOC(=O)c1ccc(S(=O)(=O)N(CCO)Cc2cc3cc(C)ccc3[nH]c2=O)cc1	3.2	0.6	-2.3	-1.0	nt	nt
CCC(Sc1nnc2c3ccccc3n(C)c2n1)C(=O)Nc1ccc(S(N)(=O)=O)cc1 (stereo not drawn)	-3.3	-0.1	1.3	-4.5	nt	nt
O=C(CCC1CCCC1)Nc1ccc2c(c1)C(=O)NCCO2	5.7	0.1	-0.7	-62.5	nt	nt
CC1CCC(N2CCN(Cc3ccccn3)CC2)CC1 (stereo not drawn)	63.6*	0.6	-1.5	11.9	0.5	3.4
O=C(Cn1c(-c2ccccc2)noc1=O)Nc1ccc(N2CCCCCC2)cc1	54.1*	-0.6	1.4	12.9	15.3	16.6
COc1ccc(O)c(C=Nc2ccc(Cl)cc2)c1	51.1*	0.4	3.9	-6.2	-3.8	-3.0
CC1(C)[C@H]2CC=C(CN3CCOc4ccc(CN5CCC(O)CC5)cc4C3)[C@@H]1C2	-7.5	0.0	1.3	0.2	nt	nt
CC(=O)NS(=O)(=O)c1ccc(NC(=O)c2ccc([N+](=O)[O-])o2)cc1	64.1*	-0.1	3.0	11.5	40.4*	-5.1	AS interf DR=>6.61
O=C(Nc1ccc(N2CCOCC2)cc1)c1cccc(-n2ncc3c2CCNC3)c1	1.0	-0.2	0.3	-0.3	nt	nt
CCCS(=O)(=O)N1CCN(C(C)CC)CC1 (stereo not drawn)	51.8*	-0.1	2.3	-2.5	-2.6	12.7
CN(C)c1nc2ccc(OCCN3CCOCC3)cc2s1	0.2	0.1	-1.0	-33.9	nt	nt
CC(NC(=O)C1CCN(Cc2ccccc2O)CC1)c1ccccc1 (stereo not drawn)	18.6	-0.1	1.9	2.3	nt	nt
Cc1cc(C)cc(NC(=O)CN2CCc3ccccc3C2)c1	69.0*	-0.1	0.4	3.5	0.2	5.2
CN1CCN(CCCNC(=O)c2cc3c(s2)-c2ccc(Cl)cc2SC3)CC1	4.8	-0.3	1.1	-4.8	nt	nt
CCOc1cccc(OCCCN2CCNCC2)c1	53.7*	0.0	0.4	-14.7	-1.2	-2.4
CCOc1ccc2nc(N3CCC(C(=O)Nc4ccc(OC)cc4)CC3)sc2c1	7.6	-0.1	1.7	8.6	nt	nt
COc1cc(C(=O)N2CCN(Cc3ccncc3)CC2)cc(OC)c1OC	76.4*	0.1	-0.8	0.5	-9.4	-2.2
O=[N+]([O-])c1ccc(Cl)c(S(=O)(=O)N2CCN(Cc3ccccc3)CC2)c1	12.9	-0.3	1.0	6.5	nt	nt
COc1cccc(CN2CCN(Cc3cccc(Oc4ccccc4)c3)CC2)c1OC	74.2*	0.5	-0.2	-6.9	4.7	2.7
C=CCn1c(SCC(=O)CC(=O)OCC)nc2cc(C(=O)NCc3ccco3)ccc2c1=O	-0.9	0.0	1.1	14.4	nt	nt
CCC(=O)/C=C1/Sc2ccc(OC)cc2N1CC	3.4	-0.1	-0.8	7.9	nt	nt
SMILES	MITF inh	FBW7 activator	GPR151 activ	TEAD-YAP block	MITF inh conf	AlphaScreen intf2	others
CC(=O)Nc1cccc(NC(=O)CSc2ccc(-c3ccccn3)nn2)c1	83.7*	-0.3	1.2	-7.7	78.6*	99.8*
COc1cc(CN2CCN(CCO)CC2)cc(Br)c1O	67.3*	-0.1	0.3	-2.2	-2.4	9.3
CC1CN(Cc2ccc(F)c(F)c2)CC(C)O1 (stereo not drawn)	61.0*	0.7	1.1	2.0	3.2	1.0
CC(C)c1ccc(/C=C/C(=O)Nc2nn[nH]n2)cc1	51.8*	0.9	0.7	-21.1	8.7	13.5
N#Cc1ccc(C=Nc2cccc(S(=O)(=O)N3CCCCC3)c2)cc1	7.7	0.0	1.3	9.7	nt	nt
CC1CCN(C(=O)CSCc2cccc(Br)c2)CC1	-6.4	0.1	-0.2	-37.2	nt	nt
O=c1oc2ccc(Cl)cc2n1CNc1ccccc1F	7.2	0.0	1.4	9.3	nt	nt
